Measured values from PubChem BioAssay.
Results filed as inconclusive are left out. Active and inactive are the calls of the source. Unless noted, no stated cut-off is given here; in the data, active means percent of DMSO control GFP below about 86%; inactive means the rest, inconclusive results apart.

Assays:
[1] = rapamycin-like changes in RPL19A-GFP expression – cell-based, S. cerevisiae, multiplex flow cytometry, primary screen (AID 1862);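 further: lower values mimic rapamycin by blocking the RPL19A rise seen in DMSO cells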; details: S. cerevisiae RPL19A-GFP strain, flow cytometry fluorescence, 3 h; at 10 µM; stronger effect = lower value
[2] = TOR pathway GLN3 branch reporter MEP2-GFP changes – S. cerevisiae, multiplex flow cytometry, primary screen (AID 1867;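 active means GFP response, as percent of the DMSO control, above the screen-wide mean plus 3 SD, about 139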;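 further: median GFP channel fluorescence of barcode-gated MEP2-GFP cells measured by flow cytometry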); details: S. cerevisiae MEP2-GFP strain, 3 h, at 10 µM, stronger effect = higher value, 100% means same as DMSO wells
[3] = TOR pathway RTG branch CIT2 reporter changes – S. cerevisiae, GFP fusion, multiplex flow cytometry, primary screen (AID 1870;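 active means percent response above a set limit, the screen-wide mean plus 3 SD, cut at about 130% in these data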;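 further: barcoded CIT2-GFP strain pooled with four other GFP strains with rapamycin as positive control; median GFP fluorescence per well over plate mean of DMSO wells so 100% = DMSO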); details: S. cerevisiae CIT2-GFP expression, 3 h, at 10 µM, stronger effect = higher value
[4] = TOR pathway LAP4-GFP level changes – S. cerevisiae, multiplex flow cytometry, primary screen (AID 1873;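 active means GFP signal, as percent of the solvent control, above the screen mean plus 3 SD, about 149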); details: S. cerevisiae LAP4-GFP expression, 3 h, at 10 µM, stronger effect = higher value
[5] = yeast AGP1-GFP level changes, GLN3 branch – cell-based, multiplex flow cytometry, S. cerevisiae, primary screen (AID 1887;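 active means GFP signal above the screen-wide mean plus 3 SD, that is over about 124.5% of the solvent control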;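 further: AGP1-GFP fusion strain of S. cerevisiae within a five-strain barcoded multiplex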); details: 3 h, at 10 µM, stronger effect = higher value
[6] = reduced mouse 2C T cell binding to pMHC/ICAM-1 vesicles – MLPCN validation set, flow cytometry, LFA-1/ICAM-1 modulator project, pilot screen (AID 2523;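 active means response below a set limit, under 55% cells CD8-positive and vesicle-bound, and CD8 cells' 90th-percentile brightness under 279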;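 on vesicle binding response: mean PE anti-B7-1 fluorescence of CD8+ cells relative to row control; 100% = QL9-loaded vesicles with DMSO vehicle in the same plate row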); details: 2C mouse CD8+ T cells, at 7 µM, stronger effect = lower value; double positive events: measured here: CD8+/vesicle+ event percentage
[7] = target: Integrin beta-1 (Homo sapiens) + Integrin alpha-4 (Homo sapiens) (UniProt P13612+P05556); test: alpha4beta1 integrin LIBS antibody binding reduction – U937 cells, HUTS-21 mAb, flow cytometry, validation set, VLA-4 allosteric modulator project, pilot screen (AID 2674;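 active means inhibition above 50%, about 3 SD of the validation set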;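 further: antibody binding induced by the VLA-4 ligand LDV present at three times its Kd; 0% = LDV ligand with antibody and no compound and 100% = antibody without LDV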); details: HUTS-21 LIBS mAb binding, at 6.7 µM, stronger effect = higher value, binding induced by LDV ligand
Integrin beta-1 (Homo sapiens) + Integrin alpha-4 (Homo sapiens), sequence (P05556 whole entry, looked up): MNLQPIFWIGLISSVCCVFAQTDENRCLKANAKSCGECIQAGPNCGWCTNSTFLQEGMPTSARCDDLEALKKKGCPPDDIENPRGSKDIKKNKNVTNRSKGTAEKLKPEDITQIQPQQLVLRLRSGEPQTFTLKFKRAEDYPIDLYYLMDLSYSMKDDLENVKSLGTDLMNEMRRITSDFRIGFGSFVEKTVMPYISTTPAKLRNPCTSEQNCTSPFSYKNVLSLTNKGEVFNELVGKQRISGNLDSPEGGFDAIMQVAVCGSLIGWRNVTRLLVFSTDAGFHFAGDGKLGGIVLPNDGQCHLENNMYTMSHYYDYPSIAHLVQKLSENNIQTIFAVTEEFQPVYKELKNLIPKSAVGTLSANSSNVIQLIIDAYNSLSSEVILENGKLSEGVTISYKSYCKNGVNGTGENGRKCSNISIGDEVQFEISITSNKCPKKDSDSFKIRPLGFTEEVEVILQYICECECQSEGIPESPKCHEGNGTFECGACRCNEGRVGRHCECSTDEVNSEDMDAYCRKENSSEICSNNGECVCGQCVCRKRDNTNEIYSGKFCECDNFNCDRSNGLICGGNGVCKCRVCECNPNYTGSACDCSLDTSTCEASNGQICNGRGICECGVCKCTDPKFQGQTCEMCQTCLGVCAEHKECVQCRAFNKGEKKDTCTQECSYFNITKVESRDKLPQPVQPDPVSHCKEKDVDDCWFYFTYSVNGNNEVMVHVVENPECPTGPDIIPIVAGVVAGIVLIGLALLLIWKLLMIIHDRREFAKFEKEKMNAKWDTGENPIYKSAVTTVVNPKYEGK
Integrin beta-1 (Homo sapiens) + Integrin alpha-4 (Homo sapiens), sequence (P13612 whole entry, looked up): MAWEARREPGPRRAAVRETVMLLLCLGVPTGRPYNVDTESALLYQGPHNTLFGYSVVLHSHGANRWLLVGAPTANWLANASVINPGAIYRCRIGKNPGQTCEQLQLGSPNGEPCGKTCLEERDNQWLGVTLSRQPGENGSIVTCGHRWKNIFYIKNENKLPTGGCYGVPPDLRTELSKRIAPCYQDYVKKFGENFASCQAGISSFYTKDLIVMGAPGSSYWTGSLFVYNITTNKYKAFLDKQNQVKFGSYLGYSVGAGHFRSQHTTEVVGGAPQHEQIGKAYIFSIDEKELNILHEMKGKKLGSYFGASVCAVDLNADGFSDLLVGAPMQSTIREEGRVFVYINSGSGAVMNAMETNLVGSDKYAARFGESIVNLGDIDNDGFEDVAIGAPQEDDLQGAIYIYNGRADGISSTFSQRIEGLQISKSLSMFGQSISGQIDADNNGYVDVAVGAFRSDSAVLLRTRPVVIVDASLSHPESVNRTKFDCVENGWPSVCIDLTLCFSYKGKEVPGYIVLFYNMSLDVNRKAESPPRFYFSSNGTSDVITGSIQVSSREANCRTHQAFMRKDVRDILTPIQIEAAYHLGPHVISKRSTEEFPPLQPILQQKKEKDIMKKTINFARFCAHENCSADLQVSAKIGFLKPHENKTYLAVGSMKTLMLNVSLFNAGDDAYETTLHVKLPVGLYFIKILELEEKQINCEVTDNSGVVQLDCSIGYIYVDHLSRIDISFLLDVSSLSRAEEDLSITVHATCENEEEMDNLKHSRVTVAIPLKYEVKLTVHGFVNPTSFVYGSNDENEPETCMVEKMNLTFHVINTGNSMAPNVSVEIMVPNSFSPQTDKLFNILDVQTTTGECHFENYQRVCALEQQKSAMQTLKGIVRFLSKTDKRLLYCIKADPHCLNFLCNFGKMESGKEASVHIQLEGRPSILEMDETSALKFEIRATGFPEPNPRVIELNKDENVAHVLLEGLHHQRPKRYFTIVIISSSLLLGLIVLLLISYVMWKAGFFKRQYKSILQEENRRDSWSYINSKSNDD

[8] = calorie-restriction mimetic ROS inhibitors, yeast – validation compound set, pilot screen (AID 2706;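 active means superoxide response below 65% of plate, a cut near 3 SD across the whole screen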;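 further: yeast exposed to compound for one week at 30 degrees C before staining; 100% = mean of all compound wells on the same plate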); details: S. cerevisiae aging, superoxide DHE fluorescence; at 10 µM; stronger effect = lower value
[9] = target: Beta-adrenergic receptor kinase 1 (Homo sapiens) (UniProt P25098); test: GRK2 binders displacing RNA aptamer, biochemical, validation, human GRK2, bead flow cytometry (AID 488806;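 active means aptamer binding inhibition above 30%, about 3 SD of noise from non-fluorescent compounds; inactive means inhibition at or below 30%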); details: bead-bound GRK2, FAM-aptamer displacement, at 10 µM, stronger effect = higher value
Beta-adrenergic receptor kinase 1 (Homo sapiens), sequence (P25098 whole entry, looked up): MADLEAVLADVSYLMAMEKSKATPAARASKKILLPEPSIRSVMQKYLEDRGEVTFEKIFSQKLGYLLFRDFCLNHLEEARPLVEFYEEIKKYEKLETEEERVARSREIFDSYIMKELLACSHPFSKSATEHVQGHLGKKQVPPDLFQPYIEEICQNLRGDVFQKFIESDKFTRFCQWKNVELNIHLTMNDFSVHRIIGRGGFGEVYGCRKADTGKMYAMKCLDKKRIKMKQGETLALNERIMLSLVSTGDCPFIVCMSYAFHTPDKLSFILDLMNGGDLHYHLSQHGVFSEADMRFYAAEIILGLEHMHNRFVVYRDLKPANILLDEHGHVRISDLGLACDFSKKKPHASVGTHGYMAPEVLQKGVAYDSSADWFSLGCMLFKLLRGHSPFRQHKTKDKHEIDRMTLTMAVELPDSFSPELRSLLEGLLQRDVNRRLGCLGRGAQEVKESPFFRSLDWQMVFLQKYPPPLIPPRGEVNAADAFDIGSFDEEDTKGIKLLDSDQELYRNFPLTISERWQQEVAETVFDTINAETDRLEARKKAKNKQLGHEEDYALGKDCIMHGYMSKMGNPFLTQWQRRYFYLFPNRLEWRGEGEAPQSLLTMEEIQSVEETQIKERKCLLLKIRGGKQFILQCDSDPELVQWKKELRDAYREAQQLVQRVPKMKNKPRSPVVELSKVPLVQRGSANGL

[10] = target: Beta-2 adrenergic receptor (Homo sapiens) (UniProt P07550); test: agonist-induced loss of surface beta2AR – cell-based, FAP fluorogen, flow cytometry, validation set, pilot screen (AID 504459;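 active means percent response above 42, roughly 3 SD of non-fluorescent test compounds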;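 further: agonist-driven loss of surface beta2AR via internalization measured by FAP dye flow cytometry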); details: Am2.2-beta2AR cells, at 10 µM, stronger effect = higher value
Beta-2 adrenergic receptor (Homo sapiens), sequence (P07550 whole entry, looked up): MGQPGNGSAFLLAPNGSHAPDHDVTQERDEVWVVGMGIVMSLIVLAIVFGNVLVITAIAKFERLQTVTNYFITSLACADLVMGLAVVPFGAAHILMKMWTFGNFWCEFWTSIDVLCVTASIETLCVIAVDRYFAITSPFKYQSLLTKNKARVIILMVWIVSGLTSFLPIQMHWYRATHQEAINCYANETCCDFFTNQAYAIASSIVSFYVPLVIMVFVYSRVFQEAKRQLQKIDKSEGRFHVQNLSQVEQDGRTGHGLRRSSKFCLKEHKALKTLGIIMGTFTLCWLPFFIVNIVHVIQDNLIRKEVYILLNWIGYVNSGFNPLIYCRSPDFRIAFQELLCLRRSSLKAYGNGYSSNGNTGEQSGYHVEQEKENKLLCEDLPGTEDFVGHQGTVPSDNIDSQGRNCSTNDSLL

[11] = target: AP-2 complex subunit beta (Homo sapiens) (UniProt P63010); test: beta-arrestin/AP2 interaction blockers – biochemical, validation set, GST-AP2 beads, flow cytometry, pilot screen (AID 504541;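 active means inhibition above 54%, about 3 SD of non-fluorescent compounds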;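 further: AP2 carries R879A mutation and is captured from E. coli lysate; bead-bound FITC arrestin peptide fluorescence measuring arrestin peptide binding to AP2; 0% = DMSO wells and 100% = excess unlabeled arrestin peptide control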); details: FITC arrestin peptide, at 10 µM, stronger effect = higher value, AP2 beta2 appendage fragment, R879A mutant
AP-2 complex subunit beta (Homo sapiens), sequence (P63010 whole entry, looked up, the tested form may be a part, one chain of several): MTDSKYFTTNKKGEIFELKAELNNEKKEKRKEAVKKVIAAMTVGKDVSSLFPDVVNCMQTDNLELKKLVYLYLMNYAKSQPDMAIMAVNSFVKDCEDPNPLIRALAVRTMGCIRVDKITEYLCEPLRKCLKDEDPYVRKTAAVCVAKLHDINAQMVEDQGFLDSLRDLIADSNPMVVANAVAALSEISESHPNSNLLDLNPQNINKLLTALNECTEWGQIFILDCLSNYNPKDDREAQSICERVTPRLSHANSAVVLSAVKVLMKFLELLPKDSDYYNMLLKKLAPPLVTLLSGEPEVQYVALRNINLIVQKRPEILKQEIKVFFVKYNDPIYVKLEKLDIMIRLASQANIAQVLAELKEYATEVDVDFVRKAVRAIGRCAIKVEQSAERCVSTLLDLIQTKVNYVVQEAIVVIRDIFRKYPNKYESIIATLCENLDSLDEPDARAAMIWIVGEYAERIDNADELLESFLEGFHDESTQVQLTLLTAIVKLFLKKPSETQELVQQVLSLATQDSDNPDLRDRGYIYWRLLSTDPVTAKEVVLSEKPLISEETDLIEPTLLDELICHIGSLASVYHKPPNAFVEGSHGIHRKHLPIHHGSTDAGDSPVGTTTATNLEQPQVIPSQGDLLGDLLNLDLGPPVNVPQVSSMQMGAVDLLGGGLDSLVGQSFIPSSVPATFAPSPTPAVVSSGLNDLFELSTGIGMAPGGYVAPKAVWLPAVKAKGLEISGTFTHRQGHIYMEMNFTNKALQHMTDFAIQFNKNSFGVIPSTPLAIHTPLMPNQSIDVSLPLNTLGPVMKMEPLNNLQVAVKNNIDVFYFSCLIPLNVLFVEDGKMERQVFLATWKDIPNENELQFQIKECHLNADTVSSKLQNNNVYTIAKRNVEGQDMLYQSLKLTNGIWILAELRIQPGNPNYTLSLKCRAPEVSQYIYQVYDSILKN

[12] = cytosolic pH regulators acting via V-ATPase – S. cerevisiae, pHLuorin, HTS validation (AID 504600; in the data active means response above about 15%;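 further: plate controls were DMSO for no effect and reference compound for full effect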); details: V-ATPase proton transport, at 10 µM, stronger effect = higher value
[13] = tested on: anti-desmoglein-3 scFv antibody binding to human DSG3; test: blockers of pathogenic pemphigus antibody–desmoglein-3 binding – biochemical, validation compound set, bead-based, flow cytometry, pilot screen (AID 588368;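 active means binding below the plate cutoff, the plate median minus 3 SD, with a reading above zero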;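 further: signal is the median channel fluorescence of bead-bound GFP antibody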); details: Protein G beads, DSG3-Fc, scFv-GFP binding, at 10 µM, stronger effect = lower value
[14] = Nile Red efflux blockade in pump-expressing yeast – validation compound set, multiplex, phenotypic, pilot screen (AID 588506;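 active means efflux inhibition above 0.42, the validation set average plus 4 SD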;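 further: Nile Red retained in cells so higher fluorescence means more efflux inhibition; 0 = negative control wells and 1 = enniatin B 25 µM full block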); details: S. cerevisiae pump-expressing triplex, Nile Red efflux flow cytometry; at 10 µM; stronger effect = higher value; the pumps come from Candida albicans
[15] = target: ATP-binding cassette sub-family B member 6 (Homo sapiens) (UniProt Q9NP58); test: blockers of ABCB6-driven porphyrin uptake – K562-ABCB6 cells, flow cytometry, validation set, pilot screen (AID 588550;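 active means inhibition above the screen-wide mean plus 3 SD, about 51%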;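 further: 0% = DMSO wells and 100% = benzethonium chloride 70 µM positive control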); details: K562-ABCB6 porphyrin accumulation, 1 h, at 10 µM, stronger effect = higher value
ATP-binding cassette sub-family B member 6 (Homo sapiens), sequence (Q9NP58 whole entry, looked up): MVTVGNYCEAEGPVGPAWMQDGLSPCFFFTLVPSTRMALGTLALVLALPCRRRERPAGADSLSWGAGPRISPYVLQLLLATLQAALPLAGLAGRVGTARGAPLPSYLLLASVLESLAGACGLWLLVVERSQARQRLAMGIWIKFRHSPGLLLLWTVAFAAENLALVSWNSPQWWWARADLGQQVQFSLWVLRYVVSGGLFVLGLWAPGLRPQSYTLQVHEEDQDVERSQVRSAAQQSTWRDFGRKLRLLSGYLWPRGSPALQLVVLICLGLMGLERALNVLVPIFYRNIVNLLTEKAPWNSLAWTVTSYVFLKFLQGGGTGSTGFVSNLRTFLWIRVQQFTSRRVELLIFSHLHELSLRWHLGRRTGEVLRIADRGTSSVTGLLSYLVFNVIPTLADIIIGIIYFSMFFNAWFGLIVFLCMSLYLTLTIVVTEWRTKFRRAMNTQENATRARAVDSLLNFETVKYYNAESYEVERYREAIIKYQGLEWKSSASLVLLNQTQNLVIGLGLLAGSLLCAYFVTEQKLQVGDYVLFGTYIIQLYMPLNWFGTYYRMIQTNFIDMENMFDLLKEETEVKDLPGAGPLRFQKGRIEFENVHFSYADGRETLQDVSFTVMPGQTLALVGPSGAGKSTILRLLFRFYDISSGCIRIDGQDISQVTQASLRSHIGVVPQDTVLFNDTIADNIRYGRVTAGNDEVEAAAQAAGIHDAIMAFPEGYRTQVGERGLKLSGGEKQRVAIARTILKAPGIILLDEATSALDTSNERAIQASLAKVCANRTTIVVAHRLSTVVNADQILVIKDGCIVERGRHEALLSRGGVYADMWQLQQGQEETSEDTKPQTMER

[16] = AML differentiation inducers, ER-HoxA9 marrow cells – cell-based, GFP/MAC1 double positive, flow cytometry, validation set, primary screen (AID 588685;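 active means differentiation response of at least 50%, scaled between solvent and reference control, from cells with both markers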;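 further: compound exposure lasts four days before antibody staining and flow analysis; 0% = DMSO wells and 100% = 5 µM fulvestrant positive control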); details: stronger effect = higher value, normalized: vehicle 0, fulvestrant 100

COc1ccc(/C=C\c2cc(OC)c(OC)cc2CC[N+](C)(C)C)cc1OC
57.8%: double positive events [6]
inactive: percent of DMSO control GFP [1] 96.3% | GFP response vs DMSO [2] 102% | percent response of DMSO control [3] 101% | GFP response vs DMSO [4] 122% | GFP response, % of DMSO [5] 103% | vesicle binding response [6] 216% | inhibition [7] -4.52% | superoxide response (% of plate) [8] 108% | aptamer binding inhibition [9] -3% | response [10] -7.25% | inhibition [11] -9.15% | response [12] 0.95% | binding (% of control) [13] 103% | efflux inhibition (fraction of control) [14] 0.26 | inhibition [15] 2% | differentiation response [16] -0.8%

C[C@@H]1C[C@H](Nc2ccccc2)c2ccccc2N1C(=O)c1cccnc1
59.5%: double positive events [6]
inactive: percent of DMSO control GFP [1] 103% | GFP response vs DMSO [2] 103% | percent response of DMSO control [3] 103% | GFP response vs DMSO [4] 98.2% | GFP response, % of DMSO [5] 101% | vesicle binding response [6] 188% | inhibition [7] 3.67% | superoxide response (% of plate) [8] 95.6% | aptamer binding inhibition [9] 4% | response [10] 2.27% | inhibition [11] 19.6% | response [12] -5.05% | binding (% of control) [13] 102% | efflux inhibition (fraction of control) [14] 0.05 | inhibition [15] 0% | differentiation response [16] 29.6%

Cc1cccc(N2CCN(C(=S)c3ccccc3)CC2)c1
63.1%: double positive events [6]
inactive: percent of DMSO control GFP [1] 100% | GFP response vs DMSO [2] 108% | percent response of DMSO control [3] 100% | GFP response vs DMSO [4] 88.7% | GFP response, % of DMSO [5] 90.8% | vesicle binding response [6] 5220% | inhibition [7] -4.6% | superoxide response (% of plate) [8] 101% | aptamer binding inhibition [9] 0% | response [10] -1.25% | inhibition [11] -6.82% | response [12] 1.76% | binding (% of control) [13] 95.3% | efflux inhibition (fraction of control) [14] -0.14 | inhibition [15] 2% | differentiation response [16] -8.55%

COc1ccc(NC(=O)CC(c2ccccc2)c2ccco2)cc1 (stereo not drawn)
inactive: percent of DMSO control GFP [1] 103% | GFP response vs DMSO [2] 97.2% | percent response of DMSO control [3] 105% | GFP response vs DMSO [4] 86.8% | GFP response, % of DMSO [5] 96.8% | vesicle binding response [6] 164% | inhibition [7] -15% | superoxide response (% of plate) [8] 91.5% | aptamer binding inhibition [9] 2% | response [10] -5.85% | inhibition [11] -3.8% | response [12] 3.58% | binding (% of control) [13] 100% | efflux inhibition (fraction of control) [14] -0.07 | inhibition [15] 3% | differentiation response [16] 1.22%
62.8%: double positive events [6]

CCOC(=O)C(NC(=O)CCC(=O)Nc1ccc(S(N)(=O)=O)cc1)C(O)c1ccccc1 (stereo not drawn)
inactive: percent of DMSO control GFP [1] 96.5% | GFP response vs DMSO [2] 103% | percent response of DMSO control [3] 100% | GFP response vs DMSO [4] 106% | GFP response, % of DMSO [5] 101% | vesicle binding response [6] 361% | inhibition [7] 15.1% | superoxide response (% of plate) [8] 102% | aptamer binding inhibition [9] 6% | response [10] -25.5% | inhibition [11] 5.81% | response [12] -6.43% | binding (% of control) [13] 101% | efflux inhibition (fraction of control) [14] 0 | inhibition [15] 7% | differentiation response [16] -7.94%
57.6%: double positive events [6]

O=C(NCc1ccco1)/C(=C\C=C\c1ccccc1)NC(=O)c1ccccc1Br
60.6%: double positive events [6]
inactive: percent of DMSO control GFP [1] 108% | GFP response vs DMSO [2] 107% | percent response of DMSO control [3] 110% | GFP response vs DMSO [4] 110% | GFP response, % of DMSO [5] 106% | vesicle binding response [6] 139% | inhibition [7] -14.5% | superoxide response (% of plate) [8] 95.8% | aptamer binding inhibition [9] 0% | response [10] 12.9% | inhibition [11] 5.44% | response [12] 1.56% | binding (% of control) [13] 104% | efflux inhibition (fraction of control) [14] -0.045 | inhibition [15] -4% | differentiation response [16] -3.11%

CC1(C)[C@@H](O)CC[C@]2(C)[C@H]3C(=O)C=C4[C@@H]5C[C@@](C)(C(=O)O)CC[C@]5(C)CC[C@@]4(C)[C@]3(C)CC[C@@H]12
64.3%: double positive events [6]
inactive: percent of DMSO control GFP [1] 98.8% | GFP response vs DMSO [2] 100% | percent response of DMSO control [3] 89.6% | GFP response vs DMSO [4] 112% | GFP response, % of DMSO [5] 91% | vesicle binding response [6] 698% | inhibition [7] 13% | superoxide response (% of plate) [8] 82.7% | aptamer binding inhibition [9] 7% | response [10] 7.4% | inhibition [11] -5.72% | response [12] 0.36% | binding (% of control) [13] 97.6% | efflux inhibition (fraction of control) [14] 0.11 | inhibition [15] 15% | differentiation response [16] 16.9%

CC(C)Oc1cccc(C(=O)N2CCCC2)c1
64.7%: double positive events [6]
inactive: percent of DMSO control GFP [1] 102% | GFP response vs DMSO [2] 106% | percent response of DMSO control [3] 94.2% | GFP response vs DMSO [4] 99.9% | GFP response, % of DMSO [5] 100% | vesicle binding response [6] 221% | inhibition [7] -4.6% | superoxide response (% of plate) [8] 101% | aptamer binding inhibition [9] 0% | response [10] -9.83% | inhibition [11] -4.57% | response [12] 1.82% | binding (% of control) [13] 93.2% | efflux inhibition (fraction of control) [14] 0.14 | inhibition [15] -4% | differentiation response [16] 9.04%

O=C(Oc1ccccc1)Oc1ccc2c(c1)oc(=O)c1ccccc12
inactive: percent of DMSO control GFP [1] 96.3% | GFP response vs DMSO [2] 126% | percent response of DMSO control [3] 106% | GFP response vs DMSO [4] 90.2% | GFP response, % of DMSO [5] 102% | vesicle binding response [6] 230% | inhibition [7] -6.15% | superoxide response (% of plate) [8] 78.2% | aptamer binding inhibition [9] 2% | response [10] 4.41% | inhibition [11] 4.7% | response [12] 0.05% | binding (% of control) [13] 94.7% | efflux inhibition (fraction of control) [14] 0.34 | inhibition [15] 4% | differentiation response [16] 8.19%
60.1%: double positive events [6]
